This is one part of the list. No count for the full screen is at hand.
Target: furin, P09958
Assay: furin cleavage Z-score vs untreated control; higher = more cleavage, active = 3.5 or more, inactive = 1 or less, 8 variable residues between constant flanks
Outline: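 Sequencing of released DNA, tagged with adapters by PCR, gave read counts used as abundance. That DNA was freed when purified furin cut N-terminally bead-bound 8-mer peptides fused to a cDNA oligonucleotide, in 0.01 ml reactions at 1:10 enzyme:substrate in 50 mM HEPES pH 7.5 with CaCl2 and NaCl, lasting 7.5, 15 or 30 min. The cleavage Z-score was the lowess-adjusted log count versus furin-free reactions, scaled by median absolute deviation.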

Sequence of furin, P09958 (P09958 whole entry): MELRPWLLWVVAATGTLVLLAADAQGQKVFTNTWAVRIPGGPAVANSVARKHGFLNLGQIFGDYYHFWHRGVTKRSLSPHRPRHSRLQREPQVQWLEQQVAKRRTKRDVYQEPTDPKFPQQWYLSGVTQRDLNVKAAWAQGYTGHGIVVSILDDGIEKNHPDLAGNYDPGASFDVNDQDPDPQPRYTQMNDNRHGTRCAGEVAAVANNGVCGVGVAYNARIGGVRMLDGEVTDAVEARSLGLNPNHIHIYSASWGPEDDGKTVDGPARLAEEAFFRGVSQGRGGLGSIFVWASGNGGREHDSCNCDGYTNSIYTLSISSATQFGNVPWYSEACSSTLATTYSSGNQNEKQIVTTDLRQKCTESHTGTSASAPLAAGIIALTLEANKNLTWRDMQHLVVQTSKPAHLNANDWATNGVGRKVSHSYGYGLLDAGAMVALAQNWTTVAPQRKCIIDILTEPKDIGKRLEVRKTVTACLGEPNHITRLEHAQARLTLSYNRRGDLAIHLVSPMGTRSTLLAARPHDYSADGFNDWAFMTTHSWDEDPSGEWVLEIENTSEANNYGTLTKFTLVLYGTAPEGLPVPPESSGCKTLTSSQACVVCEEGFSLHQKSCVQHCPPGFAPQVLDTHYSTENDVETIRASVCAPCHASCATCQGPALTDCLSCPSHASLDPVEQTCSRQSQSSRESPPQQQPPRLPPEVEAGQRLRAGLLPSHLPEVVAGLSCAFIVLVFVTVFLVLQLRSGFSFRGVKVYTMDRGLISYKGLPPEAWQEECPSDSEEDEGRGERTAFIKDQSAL

Row | Sequence | furin cleavage Z-score (7.5 min) | furin cleavage Z-score (15 min) | furin cleavage Z-score (30 min)
1 | CAHSRTIKRSAGNASASA [FS-1632] | 5.07 (active) | 6.15 (active) | 6.19 (active)
2 | CATTPCSYSWAGNASASA [HC1889] | -2.07 (inactive) | 0.349 (inactive) | 1.53
3 | CAGPRLGVRAAGNASASA [HC181] | -1.03 (inactive) | 0.21 (inactive) | -0.871 (inactive)
4 | CAGFHRRARAAGNASASA [FS-239] | 4.46 (active) | 3.84 (active) | 4.12 (active)
5 | CAGNRRRARAAGNASASA [FS-126] | 9.62 (active) | 8.76 (active) | 7.27 (active)
6 | CAGNEGCGWAAGNASASA [HC204] | -0.525 (inactive) | -0.206 (inactive) | -0.116 (inactive)
7 | CAQDVLKEVKAGNASASA [HC1403] | -1.57 (inactive) | -2.35 (inactive) | -1.62 (inactive)
8 | CAITAEAAGRAGNASASA [HC1251] | 0.707 (inactive) | -1.39 (inactive) | -1.45 (inactive)
9 | CARQRRPTGPAGNASASA [FS-2511] | -1.58 (inactive) | -0.922 (inactive) | 0.378 (inactive)
10 | CARQRREMVAAGNASASA [FS-2589] | 4.84 (active) | 5.77 (active) | 5.19 (active)
11 | CARQRRGFHHAGNASASA [FS-2365] | 0.595 (inactive) | 4.95 (active) | 6.76 (active)
12 | CARQRRLLAAAGNASASA [FS-3042] | -1.14 (inactive) | -0.921 (inactive) | 0.324 (inactive)
13 | CARQRRGCFRAGNASASA [FS-2446] | 1.29 | 2.53 | 4.76 (active)
14 | CARDRRGCFAAGNASASA [FS-2253] | -0.438 (inactive) | -0.0621 (inactive) | 0.916 (inactive)
15 | CARQRRGTGAAGNASASA [FS-2762] | 3.78 (active) | 4.54 (active) | 4.93 (active)
16 | CANGSWHLNSAGNASASA [HC369] | -0.0133 (inactive) | 2.38 | 0.739 (inactive)
17 | CAHREVPCHRAGNASASA [HC2435] | -0.316 (inactive) | 1.36 | 2.65
18 | CAVTKLPLAVAGNASASA [HC1460] | -0.671 (inactive) | -0.455 (inactive) | 0.174 (inactive)
19 | CARTPCSGSWAGNASASA [HC1833] | -0.828 (inactive) | -0.942 (inactive) | -0.629 (inactive)
20 | CADQERKARYAGNASASA [FS-758] | -0.446 (inactive) | 0.477 (inactive) | 0.913 (inactive)
21 | CANKFRTKRYAGNASASA [FS-695] | 9.46 (active) | 8.84 (active) | 7.04 (active)
22 | CASGGPLLCPAGNASASA [HC743] | 0.483 (inactive) | -0.364 (inactive) | -1.12 (inactive)
23 | CAKYSRSYRYAGNASASA [FS-937] | -0.221 (inactive) | -0.443 (inactive) | 0.667 (inactive)

Row | Sequence | furin cleavage Z-score (7.5 min) | furin cleavage Z-score (15 min) | furin cleavage Z-score (30 min)
24 | CASGGRTKRYAGNASASA [FS-191] | 8.8 (active) | 10.7 (active) | 9.18 (active)
25 | CARVTAILSSAGNASASA [HC1132] | 1.14 | 0.277 (inactive) | -0.773 (inactive)
26 | CASRSRSPRPAGNASASA [FS-1283] | -0.34 (inactive) | 0.132 (inactive) | -0.275 (inactive)
27 | CARRVRIVSRAGNASASA [FS-1923] | -0.897 (inactive) | 0.174 (inactive) | 1.35
28 | CARRSRDVSCAGNASASA [FS-2519] | 4.17 (active) | 5.01 (active) | 5.69 (active)
29 | CARGPRAVSTAGNASASA [FS-2334] | 0.54 (inactive) | 0.906 (inactive) | 1.4
30 | CARAARHVVAAGNASASA [FS-1988] | 0.916 (inactive) | 2.53 | 4.88 (active)
31 | CARRSRKVGSAGNASASA [FS-2455] | -0.487 (inactive) | 0.947 (inactive) | 0.792 (inactive)
32 | CARAARGTIGAGNASASA [FS-2879] | -0.0204 (inactive) | -0.846 (inactive) | 0.286 (inactive)
33 | CARRSRSPRTAGNASASA [FS-3069] | 8.32 (active) | 10.6 (active) | 7.67 (active)
34 | CARRSRSSYTAGNASASA [FS-3070] | -0.67 (inactive) | 0.865 (inactive) | 2.05
35 | CARCPRQVSTAGNASASA [FS-3216] | 4.16 (active) | 3.66 (active) | 6.67 (active)
36 | CADFEVVTSTAGNASASA [HC2287] | 0.0621 (inactive) | -1.1 (inactive) | -1.43 (inactive)
37 | CARAARSRGAAGNASASA [FS-2324] | -0.759 (inactive) | -0.113 (inactive) | -0.259 (inactive)
38 | CAEVPCHTPSAGNASASA [HC2378] | 0.816 (inactive) | 0.745 (inactive) | 1.13
39 | CAAGYSGGDIAGNASASA [HC1647] | -1.51 (inactive) | -1.76 (inactive) | -1.36 (inactive)
40 | CARAARFAKTAGNASASA [FS-1885] | -1.44 (inactive) | 0.407 (inactive) | 0.00762 (inactive)
41 | CARRSRSSSRAGNASASA [FS-2600] | 0.0891 (inactive) | 0.74 (inactive) | 0.299 (inactive)
42 | CARAARRAAGAGNASASA [FS-1678] | -0.697 (inactive) | -0.053 (inactive) | -1.33 (inactive)
43 | CARAARVPRTAGNASASA [FS-1476] | 7.67 (active) | 5.53 (active) | 4.3 (active)
44 | CARRSRNVSTAGNASASA [FS-2083] | 1.86 | 4.41 (active) | 5.4 (active)
45 | CARRFRVVSGAGNASASA [FS-1774] | 0.247 (inactive) | -0.792 (inactive) | -0.178 (inactive)

— the supplement of paper PMC3545927
